# Data: PubChem BioAssay
# Active and inactive are the calls of the source.
# Tests used:
# [1] = tested on: Plasmodium falciparum Sir2 (PF13_0152, Sir2A); experiment: pfSir2 binders on small-molecule microarrays, primary screen, biochemical, small-molecule microarray, 635 nm fluorescence (AID 1098); conditions: small-molecule microarray binding, fluorescence 635 nm; higher = more signal;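 note: score merges spot fluorescence intensity with its signal-to-noise ratio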
# [2] = small-molecule microarray binders of probe aDKK1, primary screen, biochemical, biotinylated probe, 635/667 nm fluorescence (AID 1099); conditions: higher = more signal;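 note: score merges 667nm spot fluorescence with signal to noise across triplicate slides; reference of the scale not given here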
# [3] = small-molecule microarray binders of probe aCHRDL2, primary screen, biochemical, biotinylated probe, 635/667 nm fluorescence (AID 1100); conditions: higher = more signal
# [4] = splicing luciferase reporter signal modulators, primary screen, spliceosome inhibition project, cell-based, HEK293, splice +/- reporter (AID 1101); conditions: luminescence, 24 h, higher = more signal, called active from +8 up or from −8 down;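 note: HEK293 cells carrying a splicing-competent luciferase reporter gene; test concentration not given here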
# [5] = biological target: Fibroblast growth factor 10 (Homo sapiens) (UniProt O15520); experiment: FGF10 binders on small-molecule microarrays, primary screen, biochemical, small-molecule microarray, 635 nm fluorescence (AID 1102); conditions: FGF10 binding, fluorescence 635 nm, higher = more signal
# [6] = tested on: glycogen synthase kinase-3 (GSK3A per assay name; protocol says GSK3B); experiment: GSK3 binders on small-molecule microarrays, primary screen, biochemical, small-molecule microarray, 635 nm fluorescence, GSK3A (AID 1103); conditions: small-molecule microarray binding, fluorescence 635 nm; higher = more signal; note: the record names both GSK3A and GSK3B
# [7] = biological target: Epidermal growth factor receptor (Homo sapiens) (UniProt P00533); experiment: EGFR binders on small-molecule microarrays, primary screen, biochemical, small-molecule microarray, 635 nm fluorescence (AID 1104); conditions: EGFR binding, higher = more signal;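 note: score merges 667 nm emission intensity with spot signal to noise over triplicate slides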
# [8] = biological target: Follistatin-related protein 3 (Homo sapiens) (UniProt O95633); experiment: FSTL3 binders on small-molecule microarrays, primary screen, biochemical, small-molecule microarray, 635 nm fluorescence (AID 1105); conditions: FSTL3 binding, higher = more signal;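 note: score merges emission near 667 nm and signal to noise per printed spot across three slides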
# [9] = biological target: Dickkopf-related protein 1 (Homo sapiens) (UniProt O94907); experiment: DKK1 binders on small-molecule microarrays, primary screen, biochemical, small-molecule microarray, 635 nm fluorescence scan (AID 1106); conditions: DKK1 binding, higher = more signal;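 note: score merges emission near 667 nm with signal to noise over three replicate slides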
# [10] = tested on: Inhibin beta A chain (activin A); experiment: INHBA (activin A) binders on microarrays, primary screen, biochemical, small-molecule microarray, 635 nm fluorescence scan (AID 1107); conditions: small-molecule microarray binding, higher = more signal;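 note: mouse activin A protein probed at 4.33 µg/mL on printed slides; score merges bound-protein fluorescence near 667 nm with spot signal-to-noise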
# Chain of Fibroblast growth factor 10 (Homo sapiens) (O15520 whole entry, looked up): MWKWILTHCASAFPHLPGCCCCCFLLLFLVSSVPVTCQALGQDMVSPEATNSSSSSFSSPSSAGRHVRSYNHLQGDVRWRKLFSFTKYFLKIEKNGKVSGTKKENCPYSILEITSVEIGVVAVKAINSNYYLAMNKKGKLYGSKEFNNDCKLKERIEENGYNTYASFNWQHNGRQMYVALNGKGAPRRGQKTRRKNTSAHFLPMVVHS
# Chain of Dickkopf-related protein 1 (Homo sapiens) (O94907 whole entry, looked up): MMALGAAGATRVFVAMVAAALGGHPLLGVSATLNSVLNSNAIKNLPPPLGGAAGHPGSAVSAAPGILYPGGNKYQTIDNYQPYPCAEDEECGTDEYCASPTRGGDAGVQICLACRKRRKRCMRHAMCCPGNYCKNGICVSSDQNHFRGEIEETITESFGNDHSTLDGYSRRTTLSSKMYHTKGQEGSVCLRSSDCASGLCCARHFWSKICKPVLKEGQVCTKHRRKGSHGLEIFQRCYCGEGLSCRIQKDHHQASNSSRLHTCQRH
# Chain of Follistatin-related protein 3 (Homo sapiens) (O95633 whole entry, looked up): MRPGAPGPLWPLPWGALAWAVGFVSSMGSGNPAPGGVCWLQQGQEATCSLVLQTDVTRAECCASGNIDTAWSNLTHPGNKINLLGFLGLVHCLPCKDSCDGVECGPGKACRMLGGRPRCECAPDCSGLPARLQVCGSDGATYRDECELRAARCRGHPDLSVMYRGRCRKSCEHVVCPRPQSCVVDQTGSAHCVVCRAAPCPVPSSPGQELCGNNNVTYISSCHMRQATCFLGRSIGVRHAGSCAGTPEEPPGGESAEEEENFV
# Chain of Epidermal growth factor receptor (Homo sapiens) (P00533 whole entry, looked up): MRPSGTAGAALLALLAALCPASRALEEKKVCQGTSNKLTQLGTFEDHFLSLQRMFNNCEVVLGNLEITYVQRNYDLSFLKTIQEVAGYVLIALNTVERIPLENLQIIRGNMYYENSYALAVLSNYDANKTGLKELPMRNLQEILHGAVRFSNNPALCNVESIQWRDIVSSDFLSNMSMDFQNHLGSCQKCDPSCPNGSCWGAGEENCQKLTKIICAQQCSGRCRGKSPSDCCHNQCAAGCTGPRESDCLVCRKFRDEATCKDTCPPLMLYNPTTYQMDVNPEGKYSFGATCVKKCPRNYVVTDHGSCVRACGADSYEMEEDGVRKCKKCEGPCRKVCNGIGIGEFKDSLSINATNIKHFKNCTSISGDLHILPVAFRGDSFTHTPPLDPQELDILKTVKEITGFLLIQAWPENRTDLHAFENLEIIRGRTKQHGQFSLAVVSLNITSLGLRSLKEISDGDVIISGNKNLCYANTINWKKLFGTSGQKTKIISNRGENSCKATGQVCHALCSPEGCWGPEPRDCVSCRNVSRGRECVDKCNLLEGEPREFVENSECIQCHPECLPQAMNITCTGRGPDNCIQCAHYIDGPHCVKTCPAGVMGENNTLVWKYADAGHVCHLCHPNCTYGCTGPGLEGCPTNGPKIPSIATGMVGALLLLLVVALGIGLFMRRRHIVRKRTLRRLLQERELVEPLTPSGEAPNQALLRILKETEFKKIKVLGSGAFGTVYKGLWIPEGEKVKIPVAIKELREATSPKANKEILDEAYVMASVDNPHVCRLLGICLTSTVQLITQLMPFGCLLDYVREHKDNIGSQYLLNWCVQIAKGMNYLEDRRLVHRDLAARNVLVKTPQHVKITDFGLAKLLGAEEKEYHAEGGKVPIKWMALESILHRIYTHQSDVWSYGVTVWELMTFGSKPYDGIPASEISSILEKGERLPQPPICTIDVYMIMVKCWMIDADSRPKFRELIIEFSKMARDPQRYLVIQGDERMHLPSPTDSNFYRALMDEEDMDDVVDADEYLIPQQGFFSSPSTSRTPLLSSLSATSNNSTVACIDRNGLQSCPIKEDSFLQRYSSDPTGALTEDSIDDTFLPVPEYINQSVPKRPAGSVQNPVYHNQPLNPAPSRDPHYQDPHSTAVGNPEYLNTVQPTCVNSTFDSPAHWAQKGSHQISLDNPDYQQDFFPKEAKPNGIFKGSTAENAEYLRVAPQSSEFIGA
Compound,composite z-score [1],composite z-score [2],composite z-score [3],z-score [4],composite z-score [5],composite z-score [6],composite z-score [7],composite z-score [8],composite z-score [9],composite z-score [10]
CCCC[C@@H]1C[C@H]1[C@@H](NC(=O)c1ccccc1)c1ccc(Cl)cc1,-1.24,0.15,1.01,-1.93 (inactive),-1.38,-1.78,-1.77,-2.35,-1.36,0.39
CN1C2C=C(CCCO)C(C3C(=O)N(C(N)=O)C(=O)C32)C1c1cccs1 (stereo not given),-0.254,1.3,0.492,0.359 (inactive),1.12,0.386,-0.259,-0.173,1.45,0.418
C=C(COC)/C(=C/C[C@@H](OC(=O)c1ccncc1)c1ccc(OCCO)cc1)c1cnc2ccccc2c1,0.212,0.0923,-0.0001,-0.275 (inactive),1.46,1.3,1.35,1.58,0.99,1.95
O=c1cccc(-c2cccc(Cl)c2)o1,0.261,0.177,0.114,0.269 (inactive),0.227,0.415,0.167,0.149,-0.0521,0.338
Cc1ccc(S[C@]2(C(=O)NCC(F)(F)F)CC(=O)N(Cc3ccccc3)[C@@H]2c2ccc(CO)cc2)cc1,1.54,0.382,0.767,-0.676 (inactive),-0.409,-0.507,-0.938,-0.763,-1.32,-0.0219
C=C(/C(=C/C[C@@H](OC(=O)c1ccncc1)c1ccc(OCCO)cc1)c1cc(C(=O)OC)ccc1OC)C(C)C,0.596,-0.354,-0.338,-0.432 (inactive),0.426,0.284,0.325,0.609,-0.0107,0.309
CCOC(=CC(=O)OC)CC(O)c1cccc(Cl)c1 (stereo not given),0.971,-0.132,0.445,-1.02 (inactive),-0.617,0.982,-0.779,-0.151,-1.3,-0.297
COCC(=C=CC[C@H](O)c1ccc(OCCO)cc1)C[C@H](O)COCc1ccccc1,1.56,-0.199,-0.228,-1.11 (inactive),0.605,0.351,0.291,0.944,0.462,0.928
CC(C)C(O)C1C=CC2C(=O)N(C)C(=O)C2N1N(c1ccccc1)c1ccccc1 (stereo not given),1.09,0.185,0.972,1.06 (inactive),-0.879,-1.5,-0.381,-0.49,-1.07,1.7
O=C1O[C@@H](c2ccccc2)[C@@H](c2ccccc2)N2[C@@H](c3ccccc3OCCO)[C@]3(C(=O)Nc4ccc(C#CCCO)cc43)[C@@H](C(=O)Nc3nc4ccccc4s3)[C@H]12,0.757,0.74,0.862,-0.0337 (inactive),0.828,1.28,0.528,1.35,0.76,0.406
CC(C)(C)OC(=O)CC[C@@]1(C(=O)O)N=C(c2ccc(OCCCO)cc2)O[C@@H]1c1ccccc1,0.492,0.325,0.824,-0.176 (inactive),-0.0905,-0.126,-0.566,-0.294,-0.646,0.253
C[C@]1(C(=O)NCCN2CCOCC2)c2ccccc2C(=O)N(Cc2ccc(OC(F)(F)F)cc2)[C@H]1c1ccc(CO)cc1,0.654,-0.103,0.604,0.396 (inactive),-0.564,-0.254,-1.39,-0.381,-1.33,-0.017
COc1ccc([Si](C)(C)[C@H]2[C@H](CCn3cc(CCO)nn3)O[C@@]3(C(=O)N(Cc4ccc(N5C(=O)c6cccc7cccc5c67)cc4)c4ccccc43)[C@@H]2C)cc1,0.96,-0.145,-0.564,-2.8 (inactive),0.916,0.682,0.567,1.3,0.652,0.281
O=C1NC(=O)C2C1C=CC(C(O)c1ccc3c(c1)OCO3)N2Nc1ccccn1 (stereo not given),0.165,0.301,0.555,-0.653 (inactive),0.212,0.0668,0.722,1.39,0.388,1.64
O=C(O)[C@H](Cc1ccccc1)n1cc(-c2ccccn2)nn1,-0.0726,-0.22,-0.323,-0.27 (inactive),0.3,0.507,0.211,0.333,0.227,0.325
COC(=O)[C@@]1(Cc2ccccc2)[C@H]2c3cc(C(=O)N4CCCC4)[nH]c3C[C@H]2CN1C(=O)c1ccccc1,1.1,0.865,0.91,-0.0516 (inactive),-0.486,0.0863,-0.478,-0.444,-0.988,0.916
CC(C)(C)N1CC=CC23O[C@@H]4C=CCOC(=O)[C@@H]4[C@H]2C(=O)N(CCCO)[C@@H]3C1=O (stereo not given in full),1.43,-0.451,0.726,-1.28 (inactive),-1.3,-1.13,-1.66,-1.69,-1.26,0.301
COc1c(C)cc(-c2cc3c(c(Cc4ccccc4)n2)[Si](C(C)C)(C(C)C)OC3)cc1C,0.214,-0.0724,-0.313,-0.206 (inactive),0.0744,-0.0485,0.181,0.235,0.0324,0.137
CCOC(=O)C[C@H]1[C@H](OC(=O)c2ccccc2-c2ccccc2)[C@@H](NC(=O)c2ccc3ccccc3n2)c2cc(OCCCO)ccc2N1C(=O)c1ccc2ccccc2n1,0.638,-0.267,-0.535,-1.19 (inactive),0.611,0.0214,0.378,0.469,0.452,-0.0055
COC(=O)C(CC#Cc1ccc2c(c1)[C@]1(C(=O)N2)[C@H](C(=O)O)[C@H]2C(=O)O[C@H](c3ccccc3)[C@H](c3ccccc3)N2[C@@H]1c1ccccc1OCCO)C(=O)OC,1.58,0.485,0.327,0.78 (inactive),1.19,1.31,0.384,1.06,0.337,0.194
COc1ccc([Si](C)(C)[C@@H]2[C@@H](CCO)O[C@]3(C(=O)N(Cc4cccc(N5C(=O)c6cccc7cccc5c67)c4)c4ccccc43)[C@H]2C)cc1,0.187,0.0019,0.466,-0.665 (inactive),0.454,-0.0664,-0.491,-0.339,-0.411,-0.0335
C=C[C@@H](C)[C@H](OC(=O)Nc1ccc(SC)cc1)c1ccc(OCCO)cc1,-0.435,-0.0748,0.626,-1.91 (inactive),-0.553,-1.14,-0.541,-0.138,-0.773,-0.0131
C=C(CCCC)C(=O)CC[C@@H](OC(=O)c1cccnc1)c1ccccc1OCCO,0.996,-0.0709,0.515,4.97 (inactive),0.341,-0.164,-0.183,0.296,-0.265,1.16
CN1C(=O)C2C=CC(C(O)c3c(F)cccc3Cl)N(Nc3ccccc3)C2C1=O (stereo not given),1.54,0.308,0.92,1.29 (inactive),0.657,-0.0475,0.257,0.71,-0.534,0.909
